Data published in PubChem BioAssay.
Activity calls are given as the source filed them.

How the values were obtained:
[1] = test system: Plasmodium falciparum Sir2 (PF13_0152, Sir2A); assay: Plasmodium falciparum Sir2A binding compounds – biochemical, small-molecule microarray, 635 nm fluorescence, primary screen (AID 1098); details: fluorescence 635 nm, higher = more signal;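 also: score merges spot fluorescence intensity with its signal-to-noise ratio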
[2] = probe aDKK1 binding to arrayed compounds – biochemical, biotinylated probe, 635/667 nm fluorescence, primary screen (AID 1099); details: small-molecule microarray, higher = more signal;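 also: score merges 667nm spot fluorescence with signal to noise across triplicate slides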
[3] = probe aCHRDL2 binding to arrayed compounds – biochemical, biotinylated probe, 635/667 nm fluorescence, primary screen (AID 1100); details: small-molecule microarray, higher = more signal
[4] = change in splice reporter luminescence, either direction, cell-based, HEK293, spliceosome inhibition project, primary screen (AID 1101); details: HEK293 splicing luciferase reporter, 24 h, higher = more signal, called active from +8 up or from −8 down;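 also: HEK293 cells carrying a splicing-competent luciferase reporter gene; test concentration not given here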
[5] = molecular target: Fibroblast growth factor 10 (Homo sapiens) (UniProt O15520); assay: compounds binding fibroblast growth factor 10 – biochemical, small-molecule microarray, 635 nm fluorescence, primary screen (AID 1102); details: FGF10 binding, fluorescence 635 nm, higher = more signal
Chain of Fibroblast growth factor 10 (Homo sapiens) (O15520 whole entry, looked up): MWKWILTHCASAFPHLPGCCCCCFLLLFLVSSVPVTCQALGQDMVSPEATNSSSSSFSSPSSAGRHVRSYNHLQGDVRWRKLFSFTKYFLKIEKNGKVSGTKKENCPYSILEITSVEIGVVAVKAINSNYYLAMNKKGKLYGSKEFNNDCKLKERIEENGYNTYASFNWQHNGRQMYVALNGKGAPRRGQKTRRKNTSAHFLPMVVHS

[6] = test system: glycogen synthase kinase-3 (GSK3A per assay name; protocol says GSK3B); assay: compounds binding glycogen synthase kinase-3 – biochemical, small-molecule microarray, 635 nm fluorescence, GSK3A, primary screen (AID 1103); details: fluorescence 635 nm, higher = more signal; also: the record names both GSK3A and GSK3B
[7] = molecular target: Epidermal growth factor receptor (Homo sapiens) (UniProt P00533); assay: compounds binding epidermal growth factor receptor – biochemical, small-molecule microarray, 635 nm fluorescence, primary screen (AID 1104); details: EGFR binding, higher = more signal;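 also: score merges 667 nm emission intensity with spot signal to noise over triplicate slides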
Chain of Epidermal growth factor receptor (Homo sapiens) (P00533 whole entry, looked up): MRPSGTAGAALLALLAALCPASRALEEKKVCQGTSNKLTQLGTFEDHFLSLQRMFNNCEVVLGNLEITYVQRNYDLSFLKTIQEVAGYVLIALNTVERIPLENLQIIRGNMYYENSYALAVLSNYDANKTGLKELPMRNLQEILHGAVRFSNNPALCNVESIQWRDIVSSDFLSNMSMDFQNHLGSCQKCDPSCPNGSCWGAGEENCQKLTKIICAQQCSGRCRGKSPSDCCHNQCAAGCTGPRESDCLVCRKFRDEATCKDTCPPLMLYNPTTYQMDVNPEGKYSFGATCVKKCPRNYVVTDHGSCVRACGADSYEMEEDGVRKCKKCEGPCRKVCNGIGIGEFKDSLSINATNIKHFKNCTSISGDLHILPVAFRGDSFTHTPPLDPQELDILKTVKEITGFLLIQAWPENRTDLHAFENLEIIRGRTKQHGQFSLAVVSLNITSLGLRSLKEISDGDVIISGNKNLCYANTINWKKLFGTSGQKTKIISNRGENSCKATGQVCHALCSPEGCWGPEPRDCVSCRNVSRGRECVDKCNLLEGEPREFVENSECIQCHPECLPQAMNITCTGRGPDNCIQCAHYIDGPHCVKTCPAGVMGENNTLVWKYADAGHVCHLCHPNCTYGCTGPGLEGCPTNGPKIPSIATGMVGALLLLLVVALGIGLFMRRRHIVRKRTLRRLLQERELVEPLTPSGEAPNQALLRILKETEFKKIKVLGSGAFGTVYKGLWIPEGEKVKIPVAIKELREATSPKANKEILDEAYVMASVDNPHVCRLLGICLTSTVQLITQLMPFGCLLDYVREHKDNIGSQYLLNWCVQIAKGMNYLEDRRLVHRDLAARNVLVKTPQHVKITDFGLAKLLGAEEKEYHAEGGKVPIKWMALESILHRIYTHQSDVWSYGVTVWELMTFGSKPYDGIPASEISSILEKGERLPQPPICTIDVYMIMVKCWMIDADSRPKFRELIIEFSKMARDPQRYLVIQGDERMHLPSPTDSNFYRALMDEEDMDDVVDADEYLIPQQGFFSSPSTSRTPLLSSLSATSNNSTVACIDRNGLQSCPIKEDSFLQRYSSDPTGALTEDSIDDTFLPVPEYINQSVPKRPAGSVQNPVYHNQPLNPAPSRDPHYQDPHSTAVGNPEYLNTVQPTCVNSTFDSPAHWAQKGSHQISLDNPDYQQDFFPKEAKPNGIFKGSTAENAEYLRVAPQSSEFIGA

[8] = molecular target: Follistatin-related protein 3 (Homo sapiens) (UniProt O95633); assay: compounds binding follistatin-related protein 3 – biochemical, small-molecule microarray, 635 nm fluorescence, primary screen (AID 1105); details: FSTL3 binding, higher = more signal;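 also: score merges emission near 667 nm and signal to noise per printed spot across three slides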
Chain of Follistatin-related protein 3 (Homo sapiens) (O95633 whole entry, looked up): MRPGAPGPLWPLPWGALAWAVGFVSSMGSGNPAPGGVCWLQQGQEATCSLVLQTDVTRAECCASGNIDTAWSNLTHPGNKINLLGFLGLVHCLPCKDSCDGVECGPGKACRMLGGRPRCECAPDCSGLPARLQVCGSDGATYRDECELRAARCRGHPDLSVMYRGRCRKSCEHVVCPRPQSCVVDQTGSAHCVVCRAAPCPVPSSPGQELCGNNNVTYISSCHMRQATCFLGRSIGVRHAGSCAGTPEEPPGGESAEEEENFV

[9] = molecular target: Dickkopf-related protein 1 (Homo sapiens) (UniProt O94907); assay: small molecules binding DKK1 protein – biochemical, small-molecule microarray, 635 nm fluorescence scan, primary screen (AID 1106); details: higher = more signal;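 also: score merges emission near 667 nm with signal to noise over three replicate slides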
Chain of Dickkopf-related protein 1 (Homo sapiens) (O94907 whole entry, looked up): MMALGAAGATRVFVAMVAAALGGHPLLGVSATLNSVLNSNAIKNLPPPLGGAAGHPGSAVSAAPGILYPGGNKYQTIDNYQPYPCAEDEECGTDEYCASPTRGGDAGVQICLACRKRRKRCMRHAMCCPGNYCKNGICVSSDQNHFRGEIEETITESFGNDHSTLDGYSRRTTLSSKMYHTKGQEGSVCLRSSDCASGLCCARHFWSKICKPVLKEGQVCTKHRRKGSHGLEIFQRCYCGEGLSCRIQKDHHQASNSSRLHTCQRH

[10] = test system: Inhibin beta A chain (activin A); assay: small molecules binding activin A – biochemical, small-molecule microarray, 635 nm fluorescence scan, primary screen (AID 1107); details: INHBA, higher = more signal;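 also: mouse activin A protein probed at 4.33 µg/mL on printed slides; score merges bound-protein fluorescence near 667 nm with spot signal-to-noise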
[11] = test system: Human papillomavirus type 1a protein E7 (residues 44-93); assay: small molecules binding HPV E7 44-93 – biochemical, small-molecule microarray, residues 44-93, 635 nm fluorescence, primary screen (AID 1108); details: fluorescence 635 nm, higher = more signal;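 also: E7 fragment applied at 1 µg/mL in TBST for 1 h at 4 C; score combines spot fluorescence with its signal to noise ratio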
[12] = hepatitis C replication reporter changes, two-sided – Huh7 cells, luciferase reporter, HCV replication inhibitor project, primary screen (AID 1109); details: Huh7 HCV replicon luciferase reporter, 48 h; higher = more signal;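 also: huh7 hepatoma cells harbouring a luciferase neomycin HCV replicon reporter; luciferase luminescence as measure of HCV replicon replication; test concentration not given here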
[13] = molecular target: Left-right determination factor 2 (Homo sapiens) (UniProt O00292); assay: small molecules binding LEFTY2 protein – biochemical, small-molecule microarray, 635 nm fluorescence scan, primary screen (AID 1110); details: higher = more signal
Chain of Left-right determination factor 2 (Homo sapiens) (O00292 whole entry, looked up): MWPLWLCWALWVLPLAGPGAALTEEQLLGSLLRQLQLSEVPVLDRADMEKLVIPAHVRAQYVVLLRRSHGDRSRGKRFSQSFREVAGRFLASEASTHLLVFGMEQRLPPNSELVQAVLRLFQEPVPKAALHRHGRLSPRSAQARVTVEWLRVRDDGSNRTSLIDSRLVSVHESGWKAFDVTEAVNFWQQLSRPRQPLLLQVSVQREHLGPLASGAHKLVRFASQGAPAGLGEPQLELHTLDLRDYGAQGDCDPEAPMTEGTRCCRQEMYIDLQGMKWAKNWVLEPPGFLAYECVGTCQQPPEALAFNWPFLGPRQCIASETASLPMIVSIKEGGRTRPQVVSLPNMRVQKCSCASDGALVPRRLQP

[14] = molecular target: Calmodulin-1 (Homo sapiens) (UniProt P0DP23); assay: small molecules binding calmodulin-1 with EGTA – biochemical, small-molecule microarray, Cy5-labelled CALM1, profiling panel (AID 1111); details: Cy5-CALM1 binding fluorescence, higher = more signal;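 also: labelled calmodulin applied in Tris saline Tween buffer holding calcium plus EGTA and DTT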
[15] = molecular target: Calmodulin-1 (Homo sapiens) (UniProt P0DP23); assay: small molecules binding Ca-loaded calmodulin-1 – biochemical, small-molecule microarray, Cy5-labelled CALM1, plus calcium, artefact control for SMM control-protein annotation, profiling panel (AID 1112); details: Cy5-CALM1 binding fluorescence, higher = more signal;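 also: score merges spot fluorescence with signal to noise from triplicate slides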
[16] = probe aWnt5a binding to arrayed compounds – biochemical, biotinylated probe, 635/667 nm fluorescence, primary screen (AID 1113); details: small-molecule microarray, higher = more signal;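 also: score merges 667 nm fluorescence intensity with signal-to-noise per printed feature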
[17] = probe aShh binding to arrayed compounds – biochemical, biotinylated probe, 635/667 nm fluorescence, primary screen (AID 1114); details: small-molecule microarray, higher = more signal;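 also: probe is biotin-labelled aShh protein from a stem cell growth factor screen; measures binding of labelled protein to compounds printed on the slide; score merges feature fluorescence at 667 nm with signal-to-noise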
[18] = probe aNog binding to arrayed compounds – biochemical, biotinylated probe, 635/667 nm fluorescence, primary screen (AID 1115); details: small-molecule microarray, higher = more signal;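 also: probe is biotinylated aNog protein used at 0.15 µg/mL for 1 h at 4 C; z-score combines 667 nm fluorescence of each spot with its signal to noise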
[19] = molecular target: Torsin-1A-interacting protein 1 (Homo sapiens) (UniProt Q5JTV8); assay: compound microarray binding of lysate hLAP1 – cell lysate, small-molecule microarray, COS7 lysate, 635/667 nm fluorescence, primary screen (AID 1116); details: 635 nm fluorescence, higher = more signal
Chain of Torsin-1A-interacting protein 1 (Homo sapiens) (Q5JTV8 whole entry, looked up): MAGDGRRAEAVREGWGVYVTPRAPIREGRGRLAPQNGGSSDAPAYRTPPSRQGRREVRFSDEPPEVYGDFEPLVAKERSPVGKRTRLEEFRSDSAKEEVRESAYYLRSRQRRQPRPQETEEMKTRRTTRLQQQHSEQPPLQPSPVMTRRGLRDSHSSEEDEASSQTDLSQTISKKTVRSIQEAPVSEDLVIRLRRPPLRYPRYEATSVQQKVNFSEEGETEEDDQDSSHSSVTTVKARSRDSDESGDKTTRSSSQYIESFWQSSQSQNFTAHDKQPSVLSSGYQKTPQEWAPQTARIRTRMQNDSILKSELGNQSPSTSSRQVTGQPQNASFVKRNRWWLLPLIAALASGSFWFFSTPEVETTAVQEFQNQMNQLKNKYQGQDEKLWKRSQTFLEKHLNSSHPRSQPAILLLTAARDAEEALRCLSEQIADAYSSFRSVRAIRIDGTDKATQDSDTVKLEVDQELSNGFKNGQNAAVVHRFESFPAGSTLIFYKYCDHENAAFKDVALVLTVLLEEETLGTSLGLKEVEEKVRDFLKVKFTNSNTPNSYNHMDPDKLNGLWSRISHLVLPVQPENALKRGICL

[20] = molecular target: Alpha-bungarotoxin (Bungarus multicinctus) (UniProt P60615); assay: compounds binding labelled alpha-BTX control protein – biochemical, small-molecule microarray, Alexa647 label, 635/667 nm fluorescence, artefact control for SMM control protein annotation, profiling panel (AID 1117); details: alpha-BTX-A647 binding fluorescence, higher = more signal
Chain of Alpha-bungarotoxin (Bungarus multicinctus) (P60615 whole entry, looked up): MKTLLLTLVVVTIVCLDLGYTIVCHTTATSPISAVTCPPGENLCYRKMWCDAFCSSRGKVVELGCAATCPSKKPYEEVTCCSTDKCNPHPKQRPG

Structure (SMILES)	composite z-score [1]	composite z-score [2]	composite z-score [3]	z-score [4]	composite z-score [5]	composite z-score [6]	composite z-score [7]	composite z-score [8]	composite z-score [9]	composite z-score [10]	composite z-score [11]	z-score [12]	composite z-score [13]	composite z-score [14]	composite z-score [15]	composite z-score [16]	composite z-score [17]	composite z-score [18]	composite z-score [19]	composite z-score [20]
O=C1C2C=CC(C(O)c3ccccc3)N(n3cnnc3)C2C(=O)N1Cc1ccccc1 (stereo not given)	0.0854	0.446	0.908	-0.524 (inactive)	0.0573	-0.279	0.392	-0.117	-0.433	1.46	-0.447	0.573	-0.237	0.206	-0.372	0.0357	-0.0594	0.319	0.327	0.449
CO[C@H]1COC(=O)[C@H](C)NC(=O)CC=C[C@@H](C)[C@H](NS(=O)(=O)c2ccc(C)cc2)COC(=O)[C@@H](OCc2ccccc2)C=C[C@@H]1C	-0.189	-0.667	-0.97	-0.138 (inactive)	0.0808	0.258	0.286	0.512	1.37	0.51	-0.117	-0.179	0.449	-0.967	-1.02	-0.248	-0.167	-0.173	-0.141	-0.606
COc1cccc([C@@H]2[C@@H](C)CC[C@H]3C(=O)N(C)[C@@H](C(C)C)C(=O)N23)c1	0.516	-0.22	-0.532	0.223 (inactive)	0.266	0.649	0.418	0.472	0.782	0.428	0.148	0.512	0.375	-0.169	-0.562	-0.204	-0.0011	-0.141	1.11	0.0641
O=C1C[C@@](C(=O)NCCN2CCOCC2)(c2ccc([N+](=O)[O-])cc2)[C@@H](c2ccc(CO)cc2)N1C1CCCCC1	1.2	0.653	1.02	0.281 (inactive)	0.798	1.02	0.789	0.662	-0.0544	0.64	1.39	-0.867	1.06	0.502	-0.142	0.0621	0.171	0.924	1.6	0.571
O=C(CS)NCCCCCNC(=O)[C@H]1C[C@H]2C(=O)N[C@@H](Cc3ccccc3)C(=O)N2[C@H]1c1ccc(O)cc1	1.26	0.27	0.299	-0.876 (inactive)	0.702	1.29	0.957	0.566	1.25	0.456	0.151	-0.488	0.406	0.741	0.748	-0.0977	0.184	0.185	0.792	3
C=C(C(=O)CC[C@H](OC(=O)c1ccccc1-c1ccccc1C(=O)O)c1ccc(CO)o1)C(C)C	0.75	-0.209	-0.558	-0.107 (inactive)	1.45	0.914	-0.0997	0.858	0.568	0.664	1.24	-1.3	0.408	0.506	-0.698	0.0214	-0.276	0.265	0.875	0.905
COCCOC(=O)N1C(=O)[C@@]2(c3cc(C#CCCO)ccc31)[C@H](c1ccc(O)cc1)N1[C@H](c3ccccc3)[C@H](c3ccccc3)OC(=O)[C@H]1[C@@H]2C(=O)Nc1nc2ccccc2s1	0.762	-0.0965	-0.148	-1.13 (inactive)	1.33	1.32	0.562	1.44	0.685	0.364	1.37	0.688	0.704	0.207	-0.567	-0.0256	-0.167	-0.223	0.234	1.46
C=C(COC)/C(=C/C[C@@H](OC(=O)c1ccncc1)c1ccc(OCCO)cc1)c1cc(C(=O)OC)ccc1OC	1.3	0.318	0.421	-1.43 (inactive)	0.635	1.25	0.16	0.461	0.214	0.147	0.355	-1.63	-0.428	0.947	-0.777	-0.175	-0.0146	0.475	1.45	2.04
Cc1ccc(S(=O)(=O)N2[C@@H](c3ccccc3)C(C(=O)O)=CC[C@H]2c2ccccc2)cc1	0.0714	0.153	0.431	-0.258 (inactive)	0.476	-0.0481	0.197	0.169	-0.454	0.512	0.433	0.498	-0.363	0.526	0.355	0.0317	-0.0709	0.109	-0.701	0.317
O=C1C[C@@](C(=O)NC2CC2)(c2ccc([N+](=O)[O-])cc2)[C@@H](c2ccc(CO)cc2I)N1CC12CC3CC(CC(C3)C1)C2	0.841	-0.0788	-0.52	-1.11 (inactive)	1.23	0.968	0.282	0.991	0.266	-0.22	1.37	-3.45	0.672	0.266	-0.151	0.0644	0.574	-0.0719	0.626	0.905
COC(=O)c1c(CC[C@@H](CO)NC(=O)N[C@H](Cn2cc(-c3cncn3C)nn2)C(C)C)oc(C(C)=O)c1C(=O)OC	0.844	-0.203	-0.342	-1.93 (inactive)	0.512	0.861	0.363	0.165	0.265	-0.253	0.873	0.0688	0.332	-0.055	-0.333	-0.1	-0.2	0.0668	0.542	-0.115
COCCOC(=O)N1C(=O)[C@@]2(c3cc(C#CCC(C(=O)OC)C(=O)OC)ccc31)[C@H](c1ccccc1OCCO)N1[C@H](c3ccccc3)[C@H](c3ccccc3)OC(=O)[C@H]1[C@@H]2C(=O)N1CCCCCCC1	0.853	1.97	1.42	-0.247 (inactive)	0.834	1.29	0.852	1.56	1.4	1.61	1.39	-2.05	1.24	2.17	1.49	0.697	0.626	2.62	1.31	2
CO[C@H]1COC(=O)[C@@H](C)COC(=O)[C@H](Cc2ccccc2)NC(=O)CC=C[C@H]1C	0.7	-0.416	-1.09	-0.776 (inactive)	0.457	0.0364	1.04	1.06	1.5	1.15	0.334	-0.082	0.726	-1.69	-1.8	-0.135	-0.143	-0.454	-0.115	0.0209
CCCC=C(CCC)[C@@H](NS(=O)(=O)c1ccc(-c2ccccc2)cc1)c1ccc(C(=O)OC)cc1	-0.127	0.224	0.516	-2.72 (inactive)	-0.632	-0.84	-0.243	-0.875	-0.422	0.573	0.17	-1.35	0.0185	0.601	0.581	-0.104	0.0796	0.119	0.756	-0.214
O=[N+]([O-])c1ccc(C[n+]2ccc3ccc(O)cc3c2)o1	0.595	0.174	-0.144	-0.0287 (inactive)	0.297	0.314	0.219	0.42	0.0242	0.618	-0.0611	-0.95	-0.0338	1.01	0.287	-0.0435	0.673	-0.206	-0.314	2.53
